Sfp PPTase inh = Sfp phosphopantetheinyl transferase inhibition; AID 1490; Biochemical Sfp PPTase activity, qHTS; 310,000 compounds, 3.5% hits; Potency, µM, inactives show largest response in the series, negative = inhibition, usual class: inhibitors; Q9F4F7;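 further: the enzyme is Sfp with the accession as filed and its product quenches rhodamine fluorescence; 0% = enzyme reaction without inhibitor and -100% = no enzyme wells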
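Reaction rates are the 30-min fluorescence difference (ex 525, em 598 nm) in wells containing 15 nM Sfp, 5 uM rhodamine-CoA and 12.5 uM BHQ-2-YbbR at pH 7.6 with 10 mM MgCl2.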
PLK1 PBD block = blocks phosphopeptide binding to human PLK1 polo-box domain; Plk1 PBD binding of FITC phosphopeptide, fluorescence polarization; Potency, µM, inactives show max response, negative = inhibition, most hits filed as inhibitors; 360,000 compounds, 2.8% hits; further: series mostly up to about 57 µM; nearly all actives have a fitted effect of over 65% in size
VDR inh = vitamin D3 receptor (human) inhibition | 400,000 compounds, 0.93% hits | Potency, µM, for the others: max response, negative = inhibition, most hits filed as inhibitors | P11473 | VDR-SRC2-3 peptide fluorescence polarization, 2 h
Target sequence (P11473 whole entry, looked up): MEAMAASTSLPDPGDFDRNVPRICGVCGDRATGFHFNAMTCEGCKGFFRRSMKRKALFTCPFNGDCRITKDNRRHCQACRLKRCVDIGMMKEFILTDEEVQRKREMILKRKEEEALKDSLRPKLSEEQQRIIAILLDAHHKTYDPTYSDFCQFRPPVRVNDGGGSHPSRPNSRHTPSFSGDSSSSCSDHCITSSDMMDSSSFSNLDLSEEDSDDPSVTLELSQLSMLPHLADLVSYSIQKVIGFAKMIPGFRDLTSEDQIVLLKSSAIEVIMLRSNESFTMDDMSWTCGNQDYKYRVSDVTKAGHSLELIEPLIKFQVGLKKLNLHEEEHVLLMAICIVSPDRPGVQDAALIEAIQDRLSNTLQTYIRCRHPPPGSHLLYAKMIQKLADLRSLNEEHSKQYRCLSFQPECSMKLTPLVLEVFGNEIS
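FP read-out; VDR + SRC2-3 coactivator peptide; 23 nl compound by pintool; 2 h RT incubation; reagents held at 4 deg C, protected from light.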
ALOX12 inh = ALOX12 (human) lipoxygenase inhibition; Potency, µM (top dose mostly 108 µM), for inactives: at the highest dose activity change, negative = inhibition, hits mostly inhibitors; purified 12hLO, xylenol orange hydroperoxide absorbance; 580,000 compounds, 1.1% hits; P18054; AID 1671190
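Purified human 12hLO (150 nM final) in 25 mM Hepes, 0.01% Triton X-100, pH 7.0 was preincubated 15 min at room temperature with compound. Then 40 uM arachidonic acid was added, 30 min. Hydroperoxide was read by Fe-XO absorbance ratio 573/405 nm.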
Numbers without * were called inactive; ! = a repeat was not active; [ ] = remark or other dose. Sampled rows, rich in hits. Any-hit rate of the full collection: about 4.2%. The call rests on the fitted dose curve; in most records, active means well fitted curve in the direction sought with a large enough effect; inconclusive means small, poorly fitted or top-dose-only effect, or another doubt; inactive means no such curve, though single readings can be large; an effect the other way counts as inactive or inconclusive. Unless noted, on the % scale 0 is the no-effect control and ±100 the full control effect; potency means the concentration at half of the fitted maximal effect.

Screening CC1CCCN(Cc2c(O)ccc3c2O/C(=C\c2ccco2)C3=O)C1 (centres undefined) returned Sfp PPTase inh 35µM*, PLK1 PBD block inconclusive, VDR inh -19% and ALOX12 inh -25%.
COc1cc(/C=C/C(=O)c2c(O)cc(C)oc2=O)cc(OC)c1O was read as Sfp PPTase inh -23%, PLK1 PBD block -2%, VDR inh 22µM*! and ALOX12 inh -22%.
For COc1ccc2c(CC(=O)OCC(=O)N3CCc4ccccc43)coc2c1 the results were Sfp PPTase inh 19%, PLK1 PBD block 27µM*, VDR inh inconclusive and ALOX12 inh 45%.
`COc1ccc(C(=O)N(c2ccccc2)c2nccc3ccccc23)cc1OC` gave PLK1 PBD block -6%, VDR inh -10% and ALOX12 inh -43%.
Screening O=C1/C(=C/c2ccsc2)Cc2ccccc21 returned ALOX12 inh -3%.
`N#CC(C#N)=C1C=CC=CN1/C(=C\c1ccco1)C(=O)c1ccccc1` gave Sfp PPTase inh 16µM*, PLK1 PBD block 12µM*, VDR inh 14µM* and ALOX12 inh -20%.
Screening COc1ccc(Br)cc1CN1CCN(Cc2c[nH]c3ccccc23)CC1 returned Sfp PPTase inh inconclusive, PLK1 PBD block 2%, VDR inh -3% and ALOX12 inh inconclusive.
COc1ccc(CCNC(=O)CSCc2ccc([N+](=O)[O-])cc2)cc1 was read as Sfp PPTase inh 12%, PLK1 PBD block 0%, VDR inh -19% and ALOX12 inh -17%.
For C/C(=N\Nc1ccc(Br)cc1)c1ccc2c(c1)Cc1ccccc1-2 the results were ALOX12 inh 10µM*.
Screening Cc1cc(=O)[nH]c(SCC(=O)c2ccc(O)c(O)c2)n1 returned Sfp PPTase inh -58%, PLK1 PBD block 1%, VDR inh 19% and ALOX12 inh 4.5µM*.
For COc1ccc(C(=O)N2CCCC(c3nn(C)c(=O)n3C3CCCC3)C2)cn1 (centres undefined) the results were ALOX12 inh 41%.
Screening COc1ccc2c3c(cccc13)N(C)N=C2C returned Sfp PPTase inh -15%, PLK1 PBD block 21µM*, VDR inh -9% and ALOX12 inh inconclusive.
O=C(C(Cl)Cl)N1CCN(Cc2ccc3c(c2)OCO3)CC1 was read as Sfp PPTase inh 10%, PLK1 PBD block 1%, VDR inh -6% and ALOX12 inh inconclusive.
`CCCN(CC(N)=O)Cc1ccc(C#N)cc1` gave ALOX12 inh 11%.
Screening Cc1cccc(-n2c3nc(=O)[nH]c(=O)c-3cc3cc([N+](=O)[O-])ccc32)c1 returned Sfp PPTase inh -18%, PLK1 PBD block 11µM*, VDR inh -29% and ALOX12 inh inconclusive.
Screening N#CC1=C(N)SC(N)=C(C#N)C1c1ccc([N+](=O)[O-])cc1 returned Sfp PPTase inh 5µM*, PLK1 PBD block 9.5µM*, VDR inh 79µM* and ALOX12 inh inconclusive.
CCc1nnc(NC(=O)[C@@H](NC(=O)c2cccc(S(=O)(=O)N3CCOCC3)c2)C(C)C)s1 was read as Sfp PPTase inh 1%, PLK1 PBD block -8%, VDR inh -17% and ALOX12 inh -4%.
Screening Cc1cc(=O)[nH]c(Nc2cccc(Cl)c2C)n1 returned Sfp PPTase inh 4%, PLK1 PBD block -1%, VDR inh -6% and ALOX12 inh -17%.
CCOP(=O)(c1ccc(N(C)C)cc1)C(O)c1ccc(C)cc1 (centres undefined) was read as Sfp PPTase inh 20%, PLK1 PBD block -16%, VDR inh 25% and ALOX12 inh -8%.
O=C(/C=C/c1ccco1)NCc1ccc(F)cc1 was read as Sfp PPTase inh 40µM*, PLK1 PBD block inconclusive, VDR inh 12% and ALOX12 inh 32µM*.
Screening COc1ccc2c(c1)c(=O)c(S(=O)(=O)c1ccc(C)cc1)cn2Cc1ccccc1C returned VDR inh -2% and ALOX12 inh -17%.
Screening O=C(COc1ccc(Br)cc1Cl)NC(=S)Nc1ccccn1 returned Sfp PPTase inh 56µM*, PLK1 PBD block -13%, VDR inh -19% and ALOX12 inh inconclusive.
Screening CCN(CC)c1ccc(/C=N/n2nnnc2N)c(O)c1 returned Sfp PPTase inh -17%, PLK1 PBD block -5%, VDR inh -3% and ALOX12 inh -23%.
`Cc1ccc(NC(=O)C(=Cc2ccc(C(=O)O)cc2)C(=O)Nc2ccc(C)cc2C)c(C)c1` gave Sfp PPTase inh -5%, PLK1 PBD block -7% and VDR inh 25µM*.
For Cn1c(CSc2nc3ccccc3s2)n[nH]c1=S the results were Sfp PPTase inh 5%, PLK1 PBD block 30µM*, VDR inh 25% and ALOX12 inh inconclusive.
For Cc1ccn2cc(-c3cnoc3C)nc2c1 the results were Sfp PPTase inh 4%, PLK1 PBD block 27µM*, VDR inh -13% and ALOX12 inh 7%[57.4 µM].
Screening COc1ccc(-c2cc(C(=O)Nc3ccc(C)c(C)c3)no2)cc1 returned Sfp PPTase inh 12%, PLK1 PBD block -7%, VDR inh 24% and ALOX12 inh 20%.
For COc1ccc(C(=O)N2CCC3(CCN(Cc4ccccc4)CC3)CC2)cc1 the results were Sfp PPTase inh 20%, VDR inh 0% and ALOX12 inh -2%[57.4 µM].
`COc1ccc(NC(=O)Nc2cccs2)cc1Cl` gave Sfp PPTase inh 45µM*, PLK1 PBD block -11%, VDR inh -26% and ALOX12 inh 40µM*.
Cc1cc(OCCn2cnc3ccccc3c2=O)cc(C(C)C)c1 was read as Sfp PPTase inh 6%, PLK1 PBD block 21µM*, VDR inh -30% and ALOX12 inh -3%.
Screening CC1(C)OC(=O)C(=NNc2ccc(O)cc2)C(=O)O1 returned Sfp PPTase inh 14%, PLK1 PBD block -5%, VDR inh 5% and ALOX12 inh inconclusive.
`CC(=O)N1CCN(c2ccccc2NC(=O)c2ccc3ccccc3c2)CC1` gave Sfp PPTase inh -7%, PLK1 PBD block -2%, VDR inh 0% and ALOX12 inh -8%.
Screening Cc1ccc(S(=O)(=O)Nc2ccc3cc([N+](=O)[O-])ccc3c2[N+](=O)[O-])cc1 returned PLK1 PBD block 24µM*, VDR inh 20% and ALOX12 inh 22µM*.
`CC1=C(c2ccccc2)[N+](=O)C2(CCCC2)N1[O-]` gave Sfp PPTase inh -17%, PLK1 PBD block 0%, VDR inh -18% and ALOX12 inh 0%.
`S=c1[nH]c(-c2ccccc2)cn1/N=C/c1cccs1` gave Sfp PPTase inh inconclusive, PLK1 PBD block -2%, VDR inh -3% and ALOX12 inh -19%.
`CC(=O)c1cccc(-n2c(CCC(=O)O)ccc2-c2ccccc2)c1` gave Sfp PPTase inh 71µM*, PLK1 PBD block -2%, VDR inh -9% and ALOX12 inh -12%.
Cc1noc(C)c1-c1nccc(-n2ccnc2)n1 was read as Sfp PPTase inh 0%, VDR inh 5% and ALOX12 inh 45µM*.
`COc1ccc(C2/C(=C(\O)c3ccc4c(c3)OCCO4)C(=O)C(=O)N2c2nc(C)c(C(C)=O)s2)cc1` (centres undefined) gave Sfp PPTase inh 45µM*, PLK1 PBD block -24%, VDR inh -12% and ALOX12 inh inconclusive.
For Cn1c(SCC(=O)c2ccc(O)c(O)c2)nnc1-c1cccs1 the results were Sfp PPTase inh -5%, PLK1 PBD block -7%, VDR inh -4% and ALOX12 inh inconclusive.

Source: PubChem BioAssay
